# Bioassay records from PubChem.
# Only some compounds are listed: those with a hit (about 0.2% of all), similar ones and a draw of the others.
# ERp5 inh: ERp5 (human) disulfide isomerase inhibition | AID 651711 | Q15084 | inhibition, % at 9.99 µM | 350,000 tested, 0.05% active | ERp5 insulin aggregation, absorbance 650 nm, 90 min;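 active means mean replicate inhibition above about 25%, with every replicate also reaching it, limit read from the data, passing the limit was not always enough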
# Target sequence (Q15084 whole entry, looked up): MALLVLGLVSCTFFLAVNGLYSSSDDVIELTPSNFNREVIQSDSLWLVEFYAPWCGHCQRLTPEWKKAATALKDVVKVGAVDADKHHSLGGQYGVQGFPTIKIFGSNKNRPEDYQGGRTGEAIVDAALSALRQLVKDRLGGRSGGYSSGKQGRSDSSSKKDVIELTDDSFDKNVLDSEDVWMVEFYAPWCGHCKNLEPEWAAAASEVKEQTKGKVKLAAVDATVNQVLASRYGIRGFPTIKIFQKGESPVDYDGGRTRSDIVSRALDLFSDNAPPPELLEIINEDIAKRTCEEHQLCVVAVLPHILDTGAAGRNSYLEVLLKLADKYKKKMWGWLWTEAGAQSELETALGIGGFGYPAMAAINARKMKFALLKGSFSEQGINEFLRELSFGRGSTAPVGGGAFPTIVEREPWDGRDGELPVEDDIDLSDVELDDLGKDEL
# PvdQ acylase: P. aeruginosa PvdQ acylase inhibition | AID 488965 | inhibition, % at 10 µM | purified PvdQ acylase, fluorescence plate reader | 340,000 tested, 0.063% active; in the data active means inhibition above about 30%, passing the limit was not always enough
# PDI inh: PDI (human) enzyme inhibition. inhibition, % at 10 µM. P07237. PDI insulin aggregation turbidity, A650, 90 min. 350,000 tested, 0.052% active;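 active means mean inhibition across replicates of 30% or more, whatever share of single replicates reach that level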
# CaV13 FRET inh: Disruptors of the CACNA1D IQ motif to Ca2+-dependent inactivation inhibitor domain association, primary screening, Förster resonance energy transfer in intact living …; HEK cells, CFP/YFP FRET ICDI-IQ, plate reader, 10 min; percent FRET-ratio fall versus neutral wells; inhibition, % at 12.3 µM; 340,000 tested, 0.098% active; AID 743397;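 active means mean replicate inhibition of at least 30% and at least 1% of replicates passing that level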
# Hits are given with their value; . = inactive; / = no result given; + = active, no number.
SMILES,ERp5 inh,PvdQ acylase,PDI inh,CaV13 FRET inh
CC(Sc1nnc(-c2ccccc2F)n1C)C(=O)NC1CCCCC1 (centres undefined),.,30,.,.
C[C@H](NC(=O)c1nc[nH]c1C(=O)N[C@@H](Cc1ccccc1)C(=O)OC(C)(C)C)C(=O)OCc1ccccc1,.,.,.,35
CC(=O)c1cc2ccc(O)cc2oc1=O,.,.,.,33
C[C@H](CO)N1C[C@H](C)[C@H](CN(C)Cc2ccc(C(F)(F)F)cc2)Oc2ccc(NC(=O)Nc3cccc4ccccc34)cc2CC1=O,64,/,/,/
COc1ccccc1-c1cn(CC[C@@H]2CC[C@H](NC(=O)C3CC3)[C@@H](CO)O2)nn1,.,/,/,/
CN(C)C(=O)C[C@H]1CC[C@H]2[C@@H](COC[C@H](O)CN2CC2CC2)O1,.,/,/,/
COc1ccc(-c2coc3c(C)c4oc(=O)c(CCC(=O)O)c(C)c4cc23)cc1,/,.,52,/
CC(C)OCCCn1c(=N)c(C(N)=S)cc2c(=O)n3ccccc3nc21,/,.,.,45
Cc1ccc(S(=O)(=O)c2cc3ccccc3oc2=O)cc1,/,.,.,.
CCOC(=O)c1cnc(-c2ccccc2)nc1N,.,77,.,.
C[C@@H]1CN([C@H](C)CO)C(=O)c2cc(-c3cccnc3)cnc2O[C@@H]1CN(C)C,.,/,/,/
CN1c2ccc(Cl)cc2C(=O)NC1C1CC=CCC1 (centres undefined),.,.,.,44
C[C@H]1CN([C@@H](C)CO)C(=O)Cc2cc(NC(=O)Nc3cccc4ccccc34)ccc2O[C@H]1CN(C)Cc1ccc(C(F)(F)F)cc1,69,/,/,/
COc1ccc(CNCc2cccc(Cl)c2)cc1,.,43,.,.
Cc1ccc(S(=O)(=O)N[C@H]2CC[C@H](CCn3cc(-c4cccnc4)nn3)O[C@H]2CO)cc1,.,/,/,/
C[C@@H]1CCCCO[C@@H](CN(C)C(=O)CCC(F)(F)F)[C@@H](C)CN([C@@H](C)CO)C(=O)c2cc(NS(=O)(=O)c3ccc(Cl)cc3)ccc2O1,70,/,/,/
CCOc1ccc(N=c2oc3cc(O)ccc3cc2C(=O)NCC2CCCO2)cc1 (centres undefined),.,.,.,.
CCOC(=O)c1csc(-c2ccc([N+](=O)[O-])cc2)n1,.,.,.,.
COc1ccccc1CN(C)c1ccc(S(=O)(=O)N2CCN(C)CC2)cn1,31,.,.,.
CCCOc1ccc(NC(=O)c2c(-c3ccccc3)noc2C)cc1,.,.,.,36
CN(C)CCCNC(=O)C[C@H]1CC[C@H](NC(=O)c2ccccc2F)[C@@H](CO)O1,.,/,/,/
COc1ccc2cc(C(C)=O)c(=O)oc2c1,/,.,.,.
O=C(C[C@H]1CC[C@@H]2[C@H](COC[C@@H](O)CN2Cc2cccc(-c3ccncc3)c2)O1)N1CCCCC1,.,/,/,/
CCOC(=O)c1cc(-c2cccc([N+](=O)[O-])c2)on1,.,62,.,.
COc1ccc(CNC2CCCc3ccccc32)cc1OC (centres undefined),.,.,.,.
SMILES,ERp5 inh,PvdQ acylase,PDI inh,CaV13 FRET inh
CN(C)/C=N/NC(=O)c1ccccc1,.,.,.,.
CCCc1nc2c(=O)n(C)c(=O)nc-2n(C)n1,85,.,160,.
O=C(Nc1ccc(N2CCOCC2)cc1)C1CC1,/,.,.,/
CCOc1ccccc1N=c1oc2cc(O)ccc2cc1C(=O)NCC1CCCO1 (centres undefined),.,.,.,33
C[C@@H]1CN([C@@H](C)CO)C(=O)c2cc(NC(=O)Nc3ccccc3)ccc2O[C@@H](C)CCCCO[C@H]1CN(C)S(=O)(=O)c1ccc(F)cc1,.,/,/,/
CCOC(=O)c1c(CN2CCN(CCO)CC2)n(-c2ccccc2)c2cc(Br)c(O)cc12,.,.,58,.
C[C@@H]1CN([C@@H](C)CO)C(=O)Cc2cc(NC(=O)Nc3ccc(C(F)(F)F)cc3)ccc2O[C@@H]1CN(C)Cc1ccc(Cl)c(Cl)c1,50,/,/,/
CN1C(=O)c2cc(NC(=O)NC3CCCC3)ccc2OC[C@@H]2O[C@@H](CC(=O)NC3CCC3)CC[C@H]21,.,/,/,/
C[C@H](CO)N1C[C@H](C)[C@@H](CN(C)C(=O)c2cnccn2)Oc2ncc(C#CCC3CCCC3)cc2C1=O,.,/,/,/
CCOC(=O)c1c(CN2CCN(C)CC2)n(-c2ccccc2)c2cc(Br)c(O)cc12,.,.,.,.
CCCCNS(=O)(=O)c1ccc(OC)c(Cl)c1Cl,/,.,.,.
COc1ccc(C2c3ccc(O)cc3Oc3ncn4nc(-c5ccccn5)nc4c32)cc1 (centres undefined),.,.,.,54
COc1ccc(NC(=O)Nc2ccc3c(c2)C(=O)N([C@H](C)CO)C[C@H](C)[C@@H](CN(C)C(=O)C2CCCCC2)OCCCC[C@H](C)O3)cc1,30,/,/,/
CCN(CC)c1ccc2c(C)c(Cl)c(=O)oc2c1,.,.,.,+
O=C(O)[C@@H]1CCCN1S(=O)(=O)c1cccc(S(=O)(=O)N2CCC[C@H]2C(=O)O)c1,.,.,.,68
COc1ccc(-c2nc(-c3ccccn3)ncc2S(C)(=O)=O)cc1,.,.,.,.
COc1cccc(NC(=O)N[C@H]2C=C[C@H](CC(=O)N3CCN(C)CC3)O[C@@H]2CO)c1,.,/,/,/
Cc1ccc(NC(=O)Nc2ccnc(-c3cccnc3)n2)cc1,.,.,.,43
O=C(C[C@H]1CC[C@H](NC(=O)Nc2ccccc2F)[C@H](CO)O1)NCc1ccc(Cl)cc1,.,/,/,/
O=C(O)C1C(c2ccccc2)C(C(=O)Oc2ccc(O)cc2)C1c1ccccc1 (centres undefined),/,.,46,.
COc1cccc(S(=O)(=O)N[C@H]2CC[C@@H](CCNC(=O)Nc3cc(F)ccc3F)O[C@H]2CO)c1,.,/,/,/
CCN1CCS/C1=C/C=C/C1=[N+](CC)CCS1,/,.,.,/
c1ccc(-c2nc(-c3ccco3)cs2)nc1,/,.,.,.
COc1cccc(C#Cc2cnc3c(c2)C(=O)N([C@@H](C)CO)C[C@H](C)[C@H](CN(C)C(=O)C2CCOCC2)O3)c1,.,/,/,/
Cc1noc(C)c1S(=O)(=O)Nc1ccc2c(c1)C(=O)N([C@H](C)CO)C[C@H](C)[C@@H](CN(C)S(C)(=O)=O)OCCCC[C@@H](C)O2,.,/,/,/
SMILES,ERp5 inh,PvdQ acylase,PDI inh,CaV13 FRET inh
O=C(C[C@H]1C[C@@H]2c3cc(NC(=O)Nc4ccccc4F)ccc3O[C@@H]2[C@H](CO)O1)NCc1ccc2c(c1)OCO2,.,/,/,/
CCOc1ccc2nc(NCCNC(=S)NCCCN(C)C)c(C#N)cc2c1,.,.,.,+
N#CC(c1ccc(Cl)nn1)c1c(F)cccc1Cl (centres undefined),.,66,.,.
CN1C(=O)c2cc(NC(=O)C3CCCC3)ccc2OC[C@@H]2O[C@@H](CC(=O)NCC3CC3)CC[C@H]21,.,/,/,/
Cc1c(O)ccc2cc(S(=O)(=O)c3ccccc3)c(=O)oc12,.,.,.,34
O=C(NN=c1c(=O)c2ccccc2c1=O)c1ccccc1,33,.,.,.
Cc1ccc2[nH]c3ccccc3c(=O)c2c1,.,.,.,34
O=C(NCc1ccccc1)[C@H]1[C@H](CO)[C@H]2Cn3c(ccc(-c4cccc(F)c4)c3=O)[C@@H]1N2,.,/,/,/
CCOC(=O)C1CCN(c2c(NCCCN(C)C3CCCCC3)c(=O)c2=O)CC1,.,.,34,.
CC(=O)N1[C@@H]2c3ccc(C4=CCCC4)c(=O)n3C[C@H]1[C@H](CO)[C@H]2C(=O)N[C@H](C)c1ccccc1,.,/,/,/
Cc1cc(CNC(=O)c2ccc3c(c2)OCO3)c2ccccc2n1,.,.,.,152
CSCCC1(C(=O)O)NC(c2ccccc2O)C2C(=O)N(C(C)C)C(=O)C21 (centres undefined),.,.,.,39
Cc1ccc2c(c1)Oc1ccc(NC(=O)CCl)cc1C(=O)N2,/,.,92,.
CCN(CC)c1ccc2cc(C#N)c(=O)oc2c1,.,.,.,+
